Screens: PubChem, National Center for Advancing Translational Sciences (NCATS)
Only some compounds are listed: those with a hit (about 1.2% of all), similar ones and a draw of the others.
Apoferritin bind: binds horse apoferritin like a general anesthetic; P02791; apoferritin/1-aminoanthracene competitive binding, fluorescence; Potency, µM (series often up to 77.5 µM), hits mostly inhibitors; hit rate 0.074% among 350,000; note: nearly all actives have a fitted effect of over 20% in size
Target sequence (P02791 2-175 limits assumed): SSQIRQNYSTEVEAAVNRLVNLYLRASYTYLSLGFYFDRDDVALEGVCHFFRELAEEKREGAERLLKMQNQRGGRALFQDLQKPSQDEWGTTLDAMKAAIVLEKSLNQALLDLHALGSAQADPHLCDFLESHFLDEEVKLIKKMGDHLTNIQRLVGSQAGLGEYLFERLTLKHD
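Read-out: endpoint 1-AMA fluorescence, excitation 380 nm and emission 535 nm, after compounds sit 10 min at room temperature with 10 uM horse-spleen apoferritin in 50% saturated 1-AMA/PBS. Values come from four-parameter Hill fits.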
BRCA1 expr up: activators of BRCA1 expression. Potency, µM (titrated, usually from 46.1 µM), most hits filed as activators. AID 624202. hit rate 1.1% among 380,000. MCF7-BRCA1-FFLuc reporter, luminescence, 48 h; response scale: scaled: vehicle 0%, 10 µM genistein 100%; note: nearly all actives have a fitted effect of over 80% in size
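Reporter cells (MCF7, BRCA1 promoter-firefly luciferase) received library compounds across a concentration series for 48 h. End-point luminescence was measured and concentration-effect curves derived after normalization.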
GoLoco inh red: inhibitors of human Gai1-RGS12 GoLoco interaction (red fluorophore). P63096. Gai1:RGS12 GoLoco peptide FP, rhodamine, 10 min. Potency, µM (doses to about 61.6 µM), most hits filed as inhibitors. hit rate 0.44% among 230,000. AID 880; active = well fitted inhibition curve with a large enough effect, not every such curve was filed as active; inactive = no such curve, though single readings can be large or run the other way; note: nearly all actives have a fitted effect of over 30% in size
ERG Ets-DNA blk: inhibitors of human ERG Ets domain-DNA interaction; Potency, µM (doses to about 76.9 µM), hits mostly inhibitors; hit rate 0.028% among 370,000; fluorescence polarization, His-ERG Ets domain / labelled DNA; P11308; AID 624246; active = well fitted inhibition curve with a large enough effect in the polarisation, with a control signal flat; inconclusive = small, poorly fitted or top-dose-only effect, or effect the other way, or a change in a side signal; inactive = no such curve, though single readings can be large or run the other way; the % refers to the polarisation;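 note: polarization taken with two DNA probes labelled with fluorescein and Texas red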
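His-tagged ERG Ets domain (1 uM in the protein solution; 300mM KCl, 50mM Tris-HCl, 1mM EDTA, 1mM DTT, pH 7.5) received compound, then a probe mix of 5 nM fluorescein-DNA and 100nM Texas-615-DNA. Fluorescence polarization was read for both dyes.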
Numbers stand for hits; - = inactive; ? = inconclusive; . = no result shown; [ ] = dose if it differs, or a comment. Unless noted, calls come from the whole dose curve; as a rule, active = well fitted curve in the direction sought with a large enough effect; inconclusive = small, poorly fitted or top-dose-only effect, or another doubt; inactive = no such curve, though single readings can be large; an effect the other way counts as inactive or inconclusive.

SMILES	Apoferritin bind	BRCA1 expr up	GoLoco inh red	ERG Ets-DNA blk
COc1ccc(C2=NN3C(C2)c2ccccc2OC3c2cccs2)cc1 (stereo not given)	?	10µM	-	-
Cc1ccc(C(=O)Cn2cnc3ccccc3c2=O)cc1C	?	4.5µM	-	-
COc1cccc(OCc2cc(C(=O)N(C)C3CCCCC3)no2)c1	.	11µM	.	.
CSCC[C@H](NC(=O)[C@H](Cc1c[nH]c2ccccc12)NC(=O)CNC(=O)[C@H](Cc1ccc(O)cc1)NC(=O)[C@H](C)NC(=O)[C@H](CCC(=O)O)NC(=O)[C@H](CCC(=O)O)NC(=O)[C@H](CCC(=O)O)NC(=O)[C@H](CCC(=O)O)NC(=O)[C@H](CCC(=O)O)NC(=O)[C@H](CC(C)C)NC(=O)[C@H](Cc1c[nH]c2ccccc12)NC(=O)[C@@H]1CCCN1C(=O)CNC(=O)[C@@H]1CCC(=O)N1)C(=O)N[C@@H](CC(=O)O)C(=O)N[C@@H](Cc1ccccc1)C(=O)NCC(=O)O	-	.	.	.
O=C(Cn1cnc2ccccc2c1=O)c1ccc2ccccc2c1	?	6.3µM	-	-
N/C(=N\OC(=O)c1ccncc1)c1cccc([N+](=O)[O-])c1	-	7.9µM	.	-
CCOc1ccc(Nc2nc3ccccc3n2C)cc1	.	2.51µM	.	-
Cc1cc(N/N=C/c2ccncc2)nc2ccccc12	-	5.62µM	-	-
Cc1cc(O)c(C(C)(C)C)cc1Sc1cc(C(C)(C)C)c(O)cc1C	.	.	-	.
CN(C)c1ccc(N=Nc2ccnc3ccccc23)cc1	.	-	.	.
CC1(OC(=O)C2CCCC2)C(=O)C=C2C=C(c3ccsc3)N(c3cccc(C#N)c3)C=C2C1=O (stereo not given)	.	.	-[14.2 µM]	.
Brc1ccc(-c2noc(CCc3ccccc3)n2)cc1	.	-	.	-
CCc1ccc2nc(N3CCN(C(=O)c4ccco4)CC3)sc2c1	-	.	.	-
Cn1/c(=N/NC(=O)c2ccccc2Br)sc2ccccc21	-	10µM	-	-
CCOc1ccc(-c2nnc(-c3cccs3)o2)cc1OCC	-	8.9µM	-	-
Cc1nn(CC(=O)NCc2ccc(N(C)C)cc2)c(=O)c2c(C)n(-c3ccc(Cl)cc3)nc12	-	.	.	-
CC1(C)CC(=O)c2cnc(N3CCc4ccccc4C3)nc2C1	-	7.08µM	-	.
COC1=CC(=O)C(C(=O)c2ccccc2)=CC1=O	-	.	6.31µM	.
Cc1csc(NC(=O)c2ccccc2)n1	-	3.2µM	.	-
O=C(COC(=O)C12CC3CC(CC(C3)C1)C2)Nc1ncc(Cl)cc1Cl	?	-	-	-
COc1cc(SC)ccc1C(=O)NCCOc1ccc(F)cc1	-	10µM	-	-
COc1cccc(NC(=O)c2ccc(NC(=O)C(C)(C)C)cc2)c1	-	3.98µM	-	-
O=C(NCC1CCCO1)c1ccccc1 (stereo not given)	-	-	-	-
COc1ccc2[nH]c(=O)c(C(=O)O)cc2c1	-	-	-	-
CCN(CC)c1ccc(/C=C(/C#N)C(=O)NC(C)C)o1	-	-	-	-
SMILES	Apoferritin bind	BRCA1 expr up	GoLoco inh red	ERG Ets-DNA blk
COC(=O)c1cc2occc2n1Cc1ccc(F)cc1Cl	-	.	.	-
C#CC(C)(C)NC(=O)c1ccc(-c2ccccc2F)cc1	-	12.6µM	-	-
C1=C(c2cc3ccccc3cn2)CCCC1	.	10µM	.	-
Cc1ccc(C(=O)NC(=S)NCC2CCCO2)cc1 (stereo not given)	-	10µM	-	-
CCN(CC)c1ccc(/C=C(/C#N)C(=O)NCc2ccccc2)o1	?	10µM	-	-
CSc1ccc(/C=C/C(=O)NC(=O)c2ccccc2O)cc1	-	13µM	-	-
CCN(CC)c1ccc(/C=N/N2CCOCC2)cc1	-	3.2µM	-	-
O=C(N/N=C/c1cccc([N+](=O)[O-])c1)c1ccc(Br)cc1	-	-	-	-
S=C([S-])NCCNC(=S)[S-].[Zn+2]	.	.	-	.
Cc1ccc(C)c(N2CCN(C(=O)C3CCN(c4nc(-c5ccc(C(C)C)cc5)no4)CC3)CC2)c1	-	.	.	-
CCCN1C(=O)/C(=C/c2ccc(N3CCCC3)c(C)c2)NC1=S	?	-	-	?
CCOC(=O)c1c(C)[nH]c(N=Nc2ccc(C)cc2)c1C	?	?	-	.
Cc1cnc(C(=O)OCC(=O)Nc2sc3c(c2C#N)CCC3)cn1	.	-	.	-
CCCCc1nc2c(c3c1C[C@H](C)OC3)CN(S(=O)(=O)c1ccc(C#N)cc1)CC2	.	.	-[14.2 µM]	.
c1csc(-c2noc(COc3ccc4c(c3)CCCC4)n2)c1	-	3.98µM	-	-
O/C(=C\c1nc2ccccc2[nH]1)c1cccs1	-	13µM	.	-
O=C(COC(=O)c1cccc(O)c1)c1ccccc1	.	?	.	-
Cn1cccc1/C=N/NC(=O)c1ccccn1	-	10µM	-	-
CC(=O)c1sc(NC(=O)c2ccc3c(c2)OCO3)nc1C	-	2.5µM	.	-
COc1cc(Br)c(CC(=O)NO)cc1OC	.	-	.	.
CC(C)(C)C(=O)Nc1ccc2c(c1)C(=O)C(=O)c1ccccc1-2	.	-	.	.
